Source: PubChem BioAssay (NCI)
Compounds without any hit were thinned out: in the full panel of roughly 83,000, 20% have a hit.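 Single-concentration screen, 48 h exposure, 96-well plates. Endpoint: percent growth. Below 10 = active.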 Values without a mark were called inactive. Activity calls are given as the source filed them.

What follows are compounds tested on MDA-MB-468 breast (assay: NCI-60 one-dose screen, 48 h (100 = growth as untreated, 0 = no growth, -100 = all killed)). Conditions: 10 µM unless noted.

Point of comparison: `COc1ccc(C(=O)N/N=C/c2cc(C(F)(F)F)ccc2Cl)cc1`, growth 53.2%. Against it:
- [2H]C([2H])([2H])Oc1c(F)cccc1/C=C/C(=O)/C=C(O)/C=C/c1cccc(F)c1OC([2H])([2H])[2H] — higher, 98.3%
- OCc1ccccn1 — higher, 99.9%
- N#Cc1c(-c2ccccc2)cc(-c2ccccc2)n(CCCCC(=O)NO)c1=O — lower, 20%
- O=C1C=CC2(NN=C(c3ccccc3)N2c2ccccc2)c2cccc(O)c21 (configuration not stated) — lower, 36.2%
- COC(=O)c1c(C(=O)OC)c2n(CC(=O)Nc3cccc4cccnc34)c3ccccc3n2c1C(=O)c1ccc(C)cc1 — higher, 98.6%
- CC(=O)OCC1CCC(COC(C)=O)CC1 (configuration not stated) — higher, 110%
- COC1=C(OC)C(=O)C=CC1=O — higher, 105%
- O=C(NCCCN1CCC(N2CCCCC2)CC1)C1=Cc2cc(Br)ccc2OC1 — lower, 45.6%
- Cc1nn(-c2ccccc2)c(N2CCOCC2)c1-c1nc2ccc([N+](=O)[O-])cc2[nH]1 — higher, 94.3%
- CC/C(=C\c1ccc(OC)cc1)C(=O)c1ccc(OC)cc1 — higher, 79.2%
- O=C(OCC1CC2(Cl)C(Cl)=C(Cl)C1(Cl)C2(Cl)Cl)C1C(C(=O)OCC2CC3(Cl)C(Cl)=C(Cl)C2(Cl)C3(Cl)Cl)C2(Cl)C(Cl)=C(Cl)C1(Cl)C2(Cl)Cl (configuration not stated) — higher, 107%
- CSc1nc(N)n2nccc2n1 — higher, 114%
- CC(CN)[C@@H]1CC[C@]2(CO)CC[C@]3(C)[C@H](CC[C@@H]4[C@@]5(C)CCC(NCCO)C(C)(C)[C@@H]5CC[C@]43C)[C@@H]12 (some centres not stated) — lower, 11.8%
- N#Cc1c(-c2ccc(F)cc2)c(C#N)c2c(C#N)c(N)nn2c1N — higher, 83.5%
- Nc1nc(I)c2ncn(C3OC(CO)C(O)C3O)c2n1 (configuration not stated) — higher, 115%
- COc1ccc(/C(C#N)=C2C=C/C(=N/O)c3ccccc3\2)cc1 — lower, 37.1%
- COc1ccc(C(=O)/C=C/C23c4ccccc4C(c4ccccc42)C2C(=O)NC(=O)C23)cc1 (configuration not stated) — higher, 98.7%
- CCNC(=O)Oc1ccc(/C(=C(/C)c2ccc(Cl)cc2)c2ccc(OCCN3CCCC3)cc2)cc1 — higher, 84.1%
- CN(C)C(CNc1oc(-c2cccc3ccccc23)nc1C#N)c1ccco1 (configuration not stated) — higher, 97%
- COc1cc(/C=C/C(=O)c2cc(-c3ccc(F)cc3)ccc2O)cc(OC)c1OC — higher, 65.6%
- O=C(O)c1ccccc1C(=O)OC1CCCC2CCCC21 (configuration not stated) — higher, 102%
- CCCCNC(=O)NS(=O)(=O)c1ccc(N2N=C(c3ccc(C)cc3C)CC2c2ccc(OC)cc2)cc1 (configuration not stated) — higher, 65.1%
- NCCn1cc(-c2nc(-c3c[nH]c4ncccc34)cs2)c2cc(F)ccc21 — higher, 64.9%
- CC12O[C@H](C[C@@H](O)[C@H]1O)n1c3ccccc3c3c4c(c5c6ccccc6n2c5c31)C(=O)N(CCCN)C4=O — lower, 17.1%
- C=C1C(=O)O[C@H]2[C@H]1CC/C(Cn1cc(CNCCc3c[nH]c4ccc(Cl)cc34)nn1)=C\CC[C@@]1(C)O[C@@H]21 — lower, 19.6%
- O=C1Nc2ccccc2/C1=C/c1c[nH]c2ccccc12 — lower, 44.4%

For `C=C(C)[C@@H]1CC[C@]2(C)[C@H](CC=C3[C@@H]4CC(C)(C)CC[C@]4(CO)CC[C@]32C)[C@@]1(C)CCCN`, the growth was -56.3% (active).
With `O=C(/C=C/CN1CCOCC1)Nc1cc2c(Nc3ccc(F)c(Cl)c3F)ncnc2cc1OCCOC(F)F` the growth was -17.6% (active).
In the case of `COc1ccc(Cn2cc3c(c2-c2cc(OC)c(OC)c(OC)c2)CCc2cnoc2-3)cc1`, the growth is reported as 4.09% (active).
With `COc1cc(-c2nnc(SCc3ccc(O)c4ncccc34)n2-c2ccccc2)cc(OC)c1OC` the growth was -10.1% (active).
In the case of `CCOc1cccc(/C=N/NC(=O)C(=O)Nc2cccc(C(F)(F)F)c2)c1O`, the growth is reported as 1.46% (active).
In the case of `COc1ccc(-c2csc(NC(=O)N3CCN(c4cc5c(cc4F)c(=O)c(C(=O)O)cn5C4CC4)CC3)n2)cc1`, the growth is reported as -2.96% (active).
`CC(=O)Nc1c(Br)cc2c(c1Br)Cc1cc(Br)ccc1-2` was tested, and the growth was -35.2% (active).
For `Cc1cc2c(cc1C)N(C(=O)CCl)CCN2C(=O)CCl`, the growth was -76% (active).
With `CC(C)C[C@H](NC(=O)[C@@H](Cc1ccccc1)n1ccc(Nc2ccccc2)cc1=O)B(O)O` the growth was -19.8% (active).

`CCC12OC(COc3ccccc3)CN1CCN2c1ccccc1` (configuration not stated) was tested, and the growth was 97.4% [100 µM].
